Experimental data as given in PubChem BioAssay (NCI).
About 83,000 compounds went through this panel and 20% of them were active in at least one assay; those are over-represented in the sample as a whole.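 In brief: 96-well plates, 48 h treatment, single concentration, percent growth endpoint.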 Unmarked numbers belong to inactive results. The source made the active and inactive calls. The calls were made as follows: active = growth percent below 10; inactive = the rest.

Key:
Assay in all cases: NCI-60 one-dose screen, 48 h (100 = growth as untreated, 0 = no growth, -100 = all killed)
Conditions in all cases: 10 µM unless noted
HCT-15 colon = system: HCT-15 colon
HT29 colon = system: HT29 colon
SNB-75 CNS = system: SNB-75 CNS
SNB-19 CNS = system: SNB-19 CNS
U251 CNS = system: U251 CNS
PC-3 prostate = system: PC-3 prostate
SK-MEL-5 melanoma = system: SK-MEL-5 melanoma
UACC-62 melanoma = system: UACC-62 melanoma
LOX IMVI melanoma = system: LOX IMVI melanoma
SK-MEL-2 melanoma = system: SK-MEL-2 melanoma
EKVX NSCLC = system: EKVX NSCLC
SN12C renal = system: SN12C renal
UO-31 renal = system: UO-31 renal
TK-10 renal = system: TK-10 renal
ACHN renal = system: ACHN renal
CAKI-1 renal = system: CAKI-1 renal
A498 renal = system: A498 renal
CCRF-CEM leukemia = system: CCRF-CEM leukemia
MOLT-4 leukemia = system: MOLT-4 leukemia
SK-MEL-28 melanoma = system: SK-MEL-28 melanoma

| Structure (SMILES) | growth (HCT-15 colon) | growth (HT29 colon) | growth (SNB-75 CNS) [%] | growth (SNB-19 CNS) | growth (U251 CNS) | growth (PC-3 prostate) | growth (SK-MEL-5 melanoma) | growth (UACC-62 melanoma) | growth (LOX IMVI melanoma) | growth (SK-MEL-2 melanoma) | growth (EKVX NSCLC) [%] | growth (SN12C renal) | growth (UO-31 renal) | growth (TK-10 renal) [%] | growth (ACHN renal) | growth (CAKI-1 renal) | growth (A498 renal) | growth (CCRF-CEM leukemia) | growth (MOLT-4 leukemia) | growth (SK-MEL-28 melanoma) [%] |
| --- | --- | --- | --- | --- | --- | --- | --- | --- | --- | --- | --- | --- | --- | --- | --- | --- | --- | --- | --- | --- |
| Cc1ccccc1OCC(O)COc1ccccc1C | 79.1% | 103% | 112 | 94.9% | 86.1% | 94.8% | 93.6% | 81.9% | 97.6% | 102% | 101 | 83.9% | 78.9% | 120 | 84.4% | 80% | 102% | 85.2% | 131% |  |
| CCCCN1C(=O)/C(=c2\sc3n(c2=O)NC2C(N=3)N(CC)C(=O)N2CC)c2ccccc21 (centres undefined) | 33.5% | 16% | 11.2 | 61.9% | 33.8% | 45.1% | 55% | 37.4% | 47.6% | 59.1% | 67.9 | 50.5% | 40.1% |  | 48.4% | 30.3% | 42.3% | 26.1% | 43.6% |  |
| O=C1CCCc2nc3sc4c(=O)n(-c5ccccc5Cl)nnc4c3cc21 | 84.3% | 77.5% | 114 | 93% | 88.5% | 83.6% | 87.9% | 90.6% |  | 95.2% | 91.7 | 90.4% | 92.4% | 95 | 107% | 97.6% | 95.5% | 85.1% | 98.2% | 109 |
| CNC(=O)c1c(NC(=O)c2ccc(C(C)(C)C)cc2)sc2c(CN(C)C)c(O)ccc12 | -77.3% (active) | 0.0225% (active) | 94.9 | 0.882% (active) | -29.9% (active) | -23.3% (active) | -29.5% (active) | -85.9% (active) | -88.5% (active) | -53% (active) | 63.3 | 4.62% (active) | -78.5% (active) | 87.5 | -22.3% (active) | -13.1% (active) | 53.1% | -7.61% (active) | -35.5% (active) |  |
| COc1cc(C2Cc3ncccc3-c3[nH]c(=O)c4cccnc4c32)cc(OC)c1OC (centres undefined) | 16.9% | 0.572% (active) | 41.1 | 29.2% | 15.8% | 21.8% | 18.6% | 28.2% | 29.2% | 19.4% | 44.2 | 39.8% | 38.6% | 52.6 | 46.4% | 31.8% | -1.31% (active) | 22.1% | 23.8% |  |
